# Bioassay records as filed in PubChem.
# Pin1 inhibitor – human Pin1 inhibition; Pin1 FP peptide displacement, HiFluor488, 10 min; AID 504891; Potency, µM (titrated, usually from 115 µM), usual class: inhibitors; hit rate 0.009% among 390,000; active = well fitted inhibition curve with a large enough effect in the polarisation, with a control signal flat, not every such curve was filed as active; inconclusive = small, poorly fitted or top-dose-only effect, or effect the other way, or a change in a side signal; inactive = no such curve, though single readings can be large or run the other way; the % refers to the polarisation
# Target sequence (Q13526 whole entry, looked up): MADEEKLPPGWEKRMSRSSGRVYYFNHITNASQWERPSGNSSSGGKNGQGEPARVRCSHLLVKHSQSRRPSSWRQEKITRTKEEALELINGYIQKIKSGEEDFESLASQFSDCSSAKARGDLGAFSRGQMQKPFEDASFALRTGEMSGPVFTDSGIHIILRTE
# Tb PFK inh – T. brucei PFK enzyme inhibition; O15648; hit rate 0.17% among 330,000; AID 485367; T. brucei PFK, ADP-Glo luminescence; Potency, µM (series often up to 57.5 µM), usual class: inhibitors; note: nearly all actives have a fitted effect of over 60% in size
# Target sequence (O15648 whole entry, looked up): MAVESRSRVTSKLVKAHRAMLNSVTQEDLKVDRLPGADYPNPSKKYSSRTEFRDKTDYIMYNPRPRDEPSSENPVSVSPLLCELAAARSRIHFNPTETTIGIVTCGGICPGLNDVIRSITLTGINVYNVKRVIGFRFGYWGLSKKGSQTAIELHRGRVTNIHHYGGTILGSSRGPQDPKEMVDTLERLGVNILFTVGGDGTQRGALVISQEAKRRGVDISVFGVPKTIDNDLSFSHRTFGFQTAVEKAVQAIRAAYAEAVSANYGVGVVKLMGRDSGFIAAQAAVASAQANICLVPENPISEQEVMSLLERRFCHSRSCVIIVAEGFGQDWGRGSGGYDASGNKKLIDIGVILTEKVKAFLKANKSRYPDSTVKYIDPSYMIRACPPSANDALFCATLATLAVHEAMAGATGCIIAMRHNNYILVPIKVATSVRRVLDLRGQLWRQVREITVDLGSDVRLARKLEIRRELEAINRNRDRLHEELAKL
#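 Activity is normalized to no-enzyme wells (full inhibition) and 1.25 nM enzyme wells (no inhibition). Reaction: 0.5 mM F6P, 0.1 mM ATP, 45 min RT, ADP-Glo luminescence; concentration-response curves fitted and classed by quality.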
# PI4K2A inh – inhibitors of human PI4K2A | Q9BTU6 | purified PI4K2A, ADP-Glo luminescence, 1 h; hits give low values | activity change, negative = inhibition, % at 76.9 µM | hit rate 0.13% among 420,000 | AID 1346378; in the data active = activity change below about -50%; inconclusive = mostly about -30% to -49%
#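 Compounds are screened against recombinant PI4K2A using PI as substrate and ATP, the latter dispensed at 300 microM. Reactions run one hour at ambient temperature before ADP-Glo detection; full inhibition defined by wells lacking enzyme.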
# PI5P4K alpha inh – PI5P4K alpha (human) kinase inhibition; max response, %; AID 652105; PI5P4Kalpha enzyme, ADP-Glo luminescence, 60 min; hits give low values; hit rate 1.2% among 330,000; P48426; active = max response of -50% or lower; inconclusive = between -30% and -50%; inactive = -30% or higher; note: value at the top dose of about 77 µM
#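 Single end-point luminescence (ADP-Glo) quantified ADP from PI5P4Kalpha turnover; ATP 5 microM final, 1 h at RT, 0.1% CHAPS and 0.28 mM EGTA in HEPES pH 7.4.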
# Tb PGK inh – blocks T. brucei phosphoglycerate kinase; P07378; PGK/GAPDH coupled, Kinase-Glo luminescence, 60 min; Potency, µM (series often up to 57.5 µM), usual class: inhibitors; hit rate 0.043% among 380,000; note: nearly all actives have a fitted effect of over 60% in size
#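 Recombinant glycosomal PGK reaction used 1,3-bisphosphoglycerate generated in-well by GAPDH (100nM final) in 100mM TEA pH 7.6, 5mM MgCl2, 0.01% Tween-20. After 60 minutes at room temperature, ATP was read by Kinase-Glo Plus luminescence end-point.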
# Numbers stand for hits; – = inactive; ? = inconclusive; · = no result given. Only a selection was taken, and hits are over-represented in it overall. Unless noted, calls come from the whole dose curve; as a rule, active = well fitted curve in the direction sought with a large enough effect; inconclusive = small, poorly fitted or top-dose-only effect, or another doubt; inactive = no such curve, though single readings can be large; an effect the other way counts as inactive or inconclusive.
SMILES,Pin1 inhibitor,Tb PFK inh,PI4K2A inh,PI5P4K alpha inh,Tb PGK inh
CCOc1cc(-c2cc(-c3ccc(C)o3)nc(N)c2C#N)ccc1O,–,–,–,-54.5,–
Cc1ccc(-c2cc(-c3ccc4c(c3)OCO4)c(C#N)c(N)n2)o1,–,–,–,·,–
O=C(N/N=C/c1cn(-c2ccccc2)nc1-c1cc2ccccc2o1)c1ccncc1,–,–,–,?,–
C=C1c2cccc(O)c2C(O)=C2C(=O)[C@]3(O)C(O)=C(C(N)=O)C(=O)[C@@H](N(C)C)[C@@H]3[C@@H](O)[C@H]12,·,–,?,-57.9,–
COc1cc(/C=C2\SC(=S)NC2=O)ccc1OS(=O)(=O)c1ccccc1,·,–,·,·,·
CC1CCCCN1C(=O)c1ccc(CNC(=O)c2cccc(Br)c2)cc1 (stereo not given),·,·,–,·,·
Nc1ccc(S(=O)(=O)c2cc(O)c3ccccc3c2O)cc1,–,·,–,-77.9,–
O=C(O)c1ccccc1/C=N/NC(=O)c1cc(-c2ccco2)nc2ccccc12,?,–,–,-94.0,?
N#C/C(=C\c1c[nH]c2ccccc12)C(=O)c1ccc(O)c(O)c1,·,·,–,·,·
O=C(O)C1Nc2c(C(=O)N3CCOCC3)cccc2C2C=CCC12 (stereo not given),?,–,–,-62,?
CC(=O)C1CCN(c2ncc(-c3ccc4c(c3)OCCCO4)s2)CC1,–,·,·,·,·
COc1ccc(C(=O)N(Cc2ccccc2)Cc2cccs2)c(O)c1,–,·,·,·,·
COc1ccc(OC)c(N2C(=O)[C@@H]3C(c4ccccc4Cl)=NO[C@@H]3C2=O)c1,·,–,–,-66,13µM
CCN(CC(=O)Nc1ccccc1OC)C(=O)c1cccc(-n2cccc2)c1,–,–,–,–,–
CC(c1ccccc1)N1C(=O)c2ccc(C(=O)Nc3ccc(Br)cc3C(=O)O)cc2C1=O (stereo not given),–,–,–,-57,–
O=C(NC(NNc1ccc([N+](=O)[O-])cc1)(C(F)(F)F)C(F)(F)F)c1ccc(Cl)cc1,–,–,–,-67,–
CC(=O)Nc1cccc(-c2ccnc3c2CC(C(=O)NCc2cccnc2)O3)c1 (stereo not given),·,·,–,–,·
CC[C@@]1(O)C(=O)OCc2c1cc1n(c2=O)Cc2c-1nc1ccccc1c2/C=N/OC(C)(C)C,·,·,–,·,·
CCOc1cc(C=NN2CCN(Cc3ccc(C)cc3)CC2)ccc1O,·,·,–,·,·
O=S(=O)(c1cccc(-c2n[nH]c(=S)n2-c2ccccc2Cl)c1)N1CCOCC1,–,–,–,–,–
CC(C)[C@H]1/C(=C/C2CC2)N2C(=O)C[C@H](c3ccccc3)N=C2N1C,·,·,–,·,·
COc1ccc2[nH]c(C(=O)O)c(CCC(=O)O)c2c1,–,–,–,–,–
Cc1cc(N/N=C/c2ccc(O)cc2)nc(NS(=O)(=O)c2ccccc2)n1,?,?,–,-55,25µM
CCOC(=O)C1=C(O)c2ccccc2C(=O)/C1=C\c1ccc(C)cc1,–,–,–,-56,–
O=C(NNc1ccc([N+](=O)[O-])cc1)c1ccccc1Cl,–,?,–,–,–
SMILES,Pin1 inhibitor,Tb PFK inh,PI4K2A inh,PI5P4K alpha inh,Tb PGK inh
CC1=C/C(=C\c2ccc(Br)o2)C(=O)O1,?,?,–,?,10µM
COc1ccc2nc(N3C(=O)C(O)=C(C(=O)c4ccco4)C3c3ccc(C)o3)sc2c1 (stereo not given),?,–,–,-50.3,–
O=C(OC1CC2CCC(C1)[N+]21CCCC1)C(O)(c1ccccc1)c1ccccc1 (stereo not given),·,·,–,·,·
COc1ccc(C=C2OC(=O)C(C(C)=O)=C2O)cc1,·,·,–,-54,–
COC(=O)C1=C(C)N(CCCC(=O)O)C(=O)NC1c1cc2c(cc1[N+](=O)[O-])OCO2 (stereo not given),?,–,–,-62,–
O=C(O)c1ccc(-n2cccc2/C=C2/NC(=O)N(c3cccc(Cl)c3)C2=O)cc1,·,–,–,-79,?
CCOC(=O)N1CCc2c(sc(NC(=O)c3ccc(S(=O)(=O)N4CCCC4)cc3)c2C#N)C1,?,–,–,-82,–
COC(=O)C1=C(C)N(CCCC(=O)O)C(=O)NC1c1ccc([N+](=O)[O-])cc1 (stereo not given),–,·,–,-101,–
N#Cc1c(NC(=O)c2ccccc2Cl)n(Cc2ccccc2)c2nc3ccccc3nc12,–,–,-50.3,–,–
CNS(=O)(=O)c1cccc(C(=O)OCC(=O)c2ccc[nH]2)c1,?,–,–,-62,–
COC(=O)[C@]12C[C@H](CC(=O)N3CCCCC3)C(=O)N(CCc3ccc(OC)c(OC)c3)C1=C[C@H](C(C)(C)C)O[C@@H]2C,·,·,–,·,·
CC(=O)Nc1cc(-c2ccc(F)cc2)cn2c(-c3ccc(F)c(Cl)c3)cnc12,·,·,–,–,·
N#C/C(=C\c1ccc(-c2cccc([N+](=O)[O-])c2)o1)C(=O)Nc1nc(-c2cccs2)cs1,–,–,–,-52,–
CC1=C(C(=O)OCc2ccccc2)C(c2ccccc2OS(=O)(=O)c2ccc([N+](=O)[O-])cc2)NC(=O)N1CCCC(=O)O (stereo not given),–,·,–,-64,–
CNC(=O)c1ccccc1Sc1ccc2c(/C=C/c3ccccn3)n[nH]c2c1,·,·,–,·,·
COc1ccc2nc(N3C(=O)C(O)=C(C(=O)c4ccco4)C3c3ccccc3OC)sc2c1 (stereo not given),–,–,–,–,–
Nc1ccc(O)c(C(=O)O)c1,·,·,–,·,·
Cc1ccc(OCc2nnc(SCC(=O)Nc3ccc4c(c3)OCO4)n2Cc2ccco2)cc1,·,·,–,·,·
Cc1ccc(S(=O)(=O)C(CNC(=O)COc2ccccc2)c2cccs2)cc1 (stereo not given),–,·,–,·,10µM
O=C1NC(=S)SC1=Cc1ccc(Cl)cc1,–,·,–,-51,–
O=C(N/N=C/c1ccc2c(c1)OCO2)c1cc(-c2ccccc2)nc2ccccc12,–,–,–,–,–
CCc1ccc(C(=O)c2cc3ccc(O)cc3oc2=O)cc1,–,–,–,?,–
CN1C(=O)C(Cl)(Cl)C(=O)c2ccccc21,–,–,–,-89,–
O=C1NC(=S)SC1=Cc1cccs1,–,·,–,-67,–
CCOC(=O)N1CCN(C(=O)C[C@@H]2C(=O)N(Cc3ccc(OC)cc3)C3=CCN(C(=O)OC(C)(C)C)C[C@]32C(=O)OCC)CC1,·,·,–,·,·
SMILES,Pin1 inhibitor,Tb PFK inh,PI4K2A inh,PI5P4K alpha inh,Tb PGK inh
CCCCC(=O)OCC(=O)[C@H]1[C@H](C)C[C@H]2[C@@H]3C[C@H](F)C4=CC(=O)C=C[C@]4(C)[C@@]3(F)[C@@H](O)C[C@@]21C,·,·,–,·,·
COc1ccccc1-n1cnnc1SCC(=O)c1c[nH]c2ccccc12,–,–,–,-56,–
O=C(OCC#CCSc1nnc(-c2cccc3ccccc23)o1)c1cc2ccccc2s1,–,·,·,·,·
COc1ccccc1-c1ccc(/C=C2/C=C(C)OC2=O)o1,?,–,–,–,–
O=C(Nc1ccc(O)cc1)c1ccc2c(c1)C(=O)N(Cc1ccco1)C2=O,?,–,–,-57,–
COc1cc(-c2cnc3c(NC=O)cc(-c4cccc(NC(C)=O)c4)cn23)cc(OC)c1OC,·,·,–,-60,·
N#Cc1ccsc1NC(=O)COC(=O)CCS(=O)(=O)c1ccccc1,–,–,–,-56,–
